A word on the AC50: it is the midpoint of the concentration-response curve, whichever way the signal moves.

Read-out in assay [1]: Macrophage colony-stimulating factor (MCSF), CSF1 (gene 1435)
The experiment in a line: BSK_hDFCGF_MCSF: BioMAP Diversity Plus: hDFCGF Assay for Macrophage colony-stimulating factor (MCSF) Biomarker Activity (AID 2283060). The following applies: primary human foreskin fibroblasts; actives raise or lower the signal. The procedure, abridged: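 Human foreskin primary fibroblasts were treated with test chemical for 24 h, and M-CSF was then measured by ELISA. Data were fitted bidirectionally against DMSO as the negative control and activity baseline.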

A short description of assay [2]: BSK_hDFCGF_SRB: Viability Assessment in the BioMAP Diversity Plus: hDFCGF Assay (AID 2283061).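 Also: cells exposed to compound for 24 h before the read.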 Conditions: primary human foreskin fibroblasts. The procedure, abridged: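 Human foreskin primary fibroblasts were treated with compound and assessed 24 h after dosing. Total protein was measured by sulforhodamine B staining (0.1% SRB after 10% TCA fixation, 560 nm read) as a cytotoxicity marker, with bidirectional fitting against DMSO baseline.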

Read-out in assay [3]: TIMP metallopeptidase inhibitor 1 (TIMP1), TIMP1 (gene 7076)
As to the kind of experiment: BSK_hDFCGF_TIMP1: BioMAP Diversity Plus: hDFCGF Assay for TIMP metallopeptidase inhibitor 1 (TIMP1) Biomarker Activity (AID 2283062). The following applies: primary human foreskin fibroblasts; actives raise or lower the signal. A digest of the protocol:
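Primary human foreskin fibroblasts in the hDFCGF system were dosed with compound for 24 h, then TIMP-1 was measured by ELISA. Activity was fitted bidirectionally relative to DMSO control; parallel SRB staining assessed cytotoxicity.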

Read-out in assay [4]: Monokine induced gamma interferon (MIG), CXCL9 (gene 4283)
The experiment in a line: BSK_hDFCGF_MIG: BioMAP Diversity Plus: hDFCGF Assay for Monokine induced gamma interferon (MIG) Biomarker Activity (AID 2283063). Conditions: primary human foreskin fibroblasts; actives raise or lower the signal. A digest of the protocol:
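ELISA read-out of MIG from primary human dermal fibroblasts 24 h post-dosing. Gain or loss of signal fitted bidirectionally, DMSO as baseline.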

Read-out in assay [5]: Matrix Metallopeptidase 1 (MMP1), MMP1 (gene 4312)
The experiment in a line: BSK_hDFCGF_MMP1: BioMAP Diversity Plus: hDFCGF Assay for Matrix Metallopeptidase 1 (MMP1) Biomarker Activity (AID 2283064). The following applies: primary human foreskin fibroblasts; actives raise or lower the signal. A digest of the protocol:
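hDFCGF primary fibroblasts (human foreskin); chemical added; 24 h; MMP1 by ELISA; bidirectional fit vs DMSO.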

Read-out in assay [6]: Vascular cell adhesion molecule 1 (VCAM1), VCAM1 (gene 7412)
As to the kind of experiment: BSK_hDFCGF_VCAM1: BioMAP Diversity Plus: hDFCGF Assay for Vascular cell adhesion molecule 1 (VCAM1) Biomarker Activity (AID 2283065).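 Also: VCAM-1 protein level quantified by ELISA after 24 h chemical exposure.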 Conditions: primary human foreskin fibroblasts; actives raise or lower the signal. A digest of the protocol: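 Primary human foreskin fibroblasts (hDFCGF system) were dosed with chemical and VCAM-1 was measured by ELISA 24 h later. Bidirectional curve fitting used DMSO as negative control and activity baseline.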

Read-out in assay [7]: Plasminogen activator inhibitor-1 (PAI1), SERPINE1 (gene 5054)
As to the kind of experiment: BSK_hDFCGF_PAI1: BioMAP Diversity Plus: hDFCGF Assay for Plasminogen activator inhibitor-1 (PAI1) Biomarker Activity (AID 2283066). The following applies: primary human foreskin fibroblasts; actives raise or lower the signal. A digest of the protocol:
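Primary dermal fibroblasts (human foreskin), hDFCGF system; compound 24 h; PAI-1 by ELISA; bidirectional fit vs DMSO control.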

Read-out in assay [8]: Intercellular Adhesion Molecule 1 (ICAM1), ICAM1 (gene 3383)
The experiment in a line: BSK_KF3CT_ICAM1: BioMAP Diversity Plus: KF3CT Assay for Intercellular Adhesion Molecule 1 (ICAM1) Biomarker Activity (AID 2283067). Conditions: primary human keratinocytes with fibroblasts; actives raise or lower the signal. The procedure, abridged:
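Human keratinocyte plus foreskin fibroblast primary co-culture was exposed to chemical for 24 h. ICAM-1 was then quantified by ELISA, and the data were fit bidirectionally against DMSO as the negative control and baseline.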

Read-out in assay [9]: Interferon-gamma inducible Protein 10 (IP10), CXCL10 (gene 3627)
The experiment in a line: BSK_KF3CT_IP10: BioMAP Diversity Plus: KF3CT Assay for Interferon-gamma inducible Protein 10 (IP10) Biomarker Activity (AID 2283068). Conditions: primary human keratinocytes with fibroblasts; actives raise or lower the signal. The procedure, abridged:
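In a primary skin co-culture of keratinocytes and fibroblasts, IP-10 is quantified by ELISA at 24 h after dosing. SRB staining of parallel wells monitors overt toxicity. Curves are fitted both directions against DMSO.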

Assay [10] in a line: BSK_KF3CT_SRB: Viability Assessment in the BioMAP Diversity Plus: KF3CT Assay (AID 2283069).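 Also: fitted for both signal gain and loss against DMSO baseline.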 Conditions: primary human keratinocytes with fibroblasts. A digest of the protocol:
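Keratinocytes co-cultured with foreskin fibroblasts (human primary); chemical added, 24 h; fix 10% TCA, stain 0.1% SRB, A560. Bidirectional fit vs DMSO.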

Read-out in assay [11]: Interleukin-1 alpha (IL1a), IL1A (gene 3552)
As to the kind of experiment: BSK_KF3CT_IL1a: BioMAP Diversity Plus: KF3CT Assay for Interleukin-1 alpha (IL1a) Biomarker Activity (AID 2283070). Conditions: primary human keratinocytes with fibroblasts; actives raise or lower the signal. A digest of the protocol:
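Chemicals were dosed onto co-cultured human keratinocytes and foreskin fibroblasts, IL-1a was quantified by ELISA at 24 h, and activity was fitted in both directions relative to DMSO controls.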

Read-out in assay [12]: TIMP metallopeptidase inhibitor 2 (TIMP2), TIMP2 (gene 7077)
The experiment in a line: BSK_KF3CT_TIMP2: BioMAP Diversity Plus: KF3CT Assay for TIMP metallopeptidase inhibitor 2 (TIMP2) Biomarker Activity (AID 2283071). Conditions: primary human keratinocytes with fibroblasts; actives raise or lower the signal. The procedure, abridged: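 Cells: human keratinocytes co-cultured with foreskin fibroblasts. Treat with chemical, 24 h. Measure TIMP-2 by ELISA; fit curves bidirectionally vs DMSO baseline.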

Read-out in assay [13]: C-C motif chemokine 2 (Homo sapiens) (UniProt P13500)
The experiment in a line: BSK_KF3CT_MCP1: BioMAP Diversity Plus: KF3CT Assay for Monocyte Chemoattractant Protein 1 (MCP1/CCL2) Biomarker Activity (AID 2283073). Conditions: primary human keratinocytes with fibroblasts; actives raise or lower the signal. A digest of the protocol: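 Human keratinocyte plus foreskin fibroblast primary co-culture exposed to chemical for 24 h. MCP-1 levels measured by ELISA. Bidirectional curve fitting relative to DMSO negative control as baseline.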

Read-out in assay [14]: Matrix Metallopeptidase 9 (MMP9), MMP9 (gene 4318)
As to the kind of experiment: BSK_KF3CT_MMP9: BioMAP Diversity Plus: KF3CT Assay for Matrix Metallopeptidase 9 (MMP9) Biomarker Activity (AID 2283074).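 Also: MMP9 protein level quantified by ELISA in the co-culture.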 The following applies: primary human keratinocytes with fibroblasts; actives raise or lower the signal. A digest of the protocol: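 Human keratinocyte/foreskin fibroblast co-culture; compound added; 24 h; MMP-9 by ELISA; bidirectional fit vs DMSO baseline.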

Read-out in assay [15]: urokinase plasminogen activator (uPA), PLAU (gene 5328)
The experiment in a line: BSK_KF3CT_uPA: BioMAP Diversity Plus: KF3CT Assay for urokinase plasminogen activator (uPA) Biomarker Activity (AID 2283075). Conditions: primary human keratinocytes with fibroblasts; actives raise or lower the signal. The procedure, abridged: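 ELISA readout of uPA, analyzed for signal gain or loss relative to DMSO, from a human primary keratinocyte–foreskin fibroblast co-culture measured 24 h after chemical treatment.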

Read-out in a further assay: CD40, CD40 (gene 958)
The experiment in a line: BSK_LPS_CD40: BioMAP Diversity Plus: LPS Assay for CD40 Biomarker Activity (AID 2283076). Conditions: primary human HUVEC with PBMC; actives raise or lower the signal. A digest of the protocol:
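Primary human umbilical vein endothelial cells co-cultured with peripheral blood mononuclear cells, LPS-stimulated, were dosed with chemical and read 24 h later. CD40 levels were measured by ELISA and fitted bidirectionally against DMSO as negative control and baseline.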

Read-out in assay [16]: E-selectin (Homo sapiens) (UniProt P16581)
The experiment in a line: BSK_LPS_Eselectin: BioMAP Diversity Plus: LPS Assay for Eselectin Biomarker Activity (AID 2283077). The following applies: primary human HUVEC with PBMC; actives raise or lower the signal. A digest of the protocol:
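Human umbilical vein endothelial cells co-cultured with peripheral blood mononuclear cells under LPS stimulation; E-selectin measured by ELISA 24 h after chemical dosing. Activity fitted bidirectionally against DMSO as negative control and baseline.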

Read-out in assay [17]: Interleukin-8 (IL8), CXCL8 (gene 3576)
As to the kind of experiment: BSK_LPS_IL8: BioMAP Diversity Plus: LPS Assay for Interleukin-8 (IL8) Biomarker Activity (AID 2283078). Conditions: primary human HUVEC with PBMC; actives raise or lower the signal. A digest of the protocol: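 Human umbilical vein endothelial cells co-cultured with PBMC were stimulated with LPS; IL-8 levels were measured by ELISA 24 h after chemical dosing. Activity was fitted bidirectionally against DMSO as negative control and baseline.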

Assay [18] is described as follows: BSK_LPS_SRB: Viability Assessment in the BioMAP Diversity Plus: LPS Assay (AID 2283079).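 Also: total protein by sulforhodamine B absorbance as a cytotoxicity measure; measured one day after compound addition; fitted in both directions against DMSO so loss or gain of signal counts.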 The following applies: primary human HUVEC with PBMC. The procedure, abridged:
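Human umbilical vein endothelial cells co-cultured with PBMC (LPS system) were dosed for 24 h. Total protein was stained with 0.1% sulforhodamine B after 10% TCA fixation, read at 560 nm, and fitted bidirectionally against DMSO baseline.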

Read-out in assay [19]: Interleukin-1 alpha (IL1a), IL1A (gene 3552)
The experiment in a line: BSK_LPS_IL1a: BioMAP Diversity Plus: LPS Assay for Interleukin-1 alpha (IL1a) Biomarker Activity (AID 2283080). Conditions: primary human HUVEC with PBMC; actives raise or lower the signal. The procedure, abridged: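 Human umbilical vein endothelial cells co-cultured with peripheral blood mononuclear cells were LPS-stimulated and exposed to test chemicals for 24 h. IL-1 alpha was quantified by ELISA, with bidirectional curve fitting against DMSO as the negative control and baseline.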

Structures are written as SMILES. Several values for one entry are separate records, joined by “and”; a condition that tells them apart may be missing. Equal entries are not always repeated. Some structures have more than one record in an assay (separate samples or runs), and their calls can disagree. Activity calls are given as the source filed them. The calls were made as follows: active = hit-call score of the fitted dose curve at least 0.9, where 1 is the maximum; inactive = score below 0.9.

E-selectin (Homo sapiens), sequence (P16581 whole entry, looked up): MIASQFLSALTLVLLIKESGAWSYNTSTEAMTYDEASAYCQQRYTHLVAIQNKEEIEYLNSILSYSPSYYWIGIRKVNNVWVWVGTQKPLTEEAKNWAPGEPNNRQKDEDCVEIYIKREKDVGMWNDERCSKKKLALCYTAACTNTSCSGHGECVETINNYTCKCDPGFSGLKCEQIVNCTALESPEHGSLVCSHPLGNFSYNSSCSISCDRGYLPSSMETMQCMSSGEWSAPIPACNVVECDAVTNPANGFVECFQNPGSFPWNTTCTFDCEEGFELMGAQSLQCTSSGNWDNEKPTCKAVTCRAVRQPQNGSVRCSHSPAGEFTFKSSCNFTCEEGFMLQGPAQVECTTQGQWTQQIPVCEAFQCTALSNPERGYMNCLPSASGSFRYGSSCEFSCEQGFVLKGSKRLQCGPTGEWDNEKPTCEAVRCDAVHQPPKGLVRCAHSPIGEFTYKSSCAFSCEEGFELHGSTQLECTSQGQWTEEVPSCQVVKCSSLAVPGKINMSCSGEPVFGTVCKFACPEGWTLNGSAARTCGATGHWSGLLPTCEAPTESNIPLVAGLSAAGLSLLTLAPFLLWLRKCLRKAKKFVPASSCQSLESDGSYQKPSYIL

Take `O=C(O)C(F)(F)C(F)(F)C(F)(F)C(F)(F)C(F)(F)C(F)(F)C(F)(F)C(F)(F)C(F)(F)C(F)F`: the AC50 in assay [1] is 11 µM (active); in [2], 54 µM (active) and 7.25 µM (active); in assay [4], 9.87 µM (active) and 5.95 µM (active); in [6], 15.3 µM (active) and 5.95 µM (active); in [7], 45.6 µM (active) and 46 µM (active); in assay [9] it was 27.6 µM (active) and 23.7 µM (active). Besides, the AC50 is 52.4 µM (active) and 49.3 µM (active) in [10]; 48.7 µM (active) and 46.1 µM (active) in assay [11]; 42.2 µM (active) in [12]; 30 µM (active) and 11.4 µM (active) in [13]; 16.2 µM (active) and 12.5 µM (active) in [14]; 47.5 µM (active) and 54.1 µM (active) in assay [15]. For the same compound, the AC50 with CD40, CD40 (gene 958) is 24.9 µM (active) and 41.6 µM (active); in assay [16] it was 58.3 µM (active); in assay [17] it was 55 µM (active); in [18], 46.9 µM (active) and 55 µM (active); in assay [19], 54.9 µM (active). In addition, the outcome in [1], in [3], in [5], in [8], in assay [12] and in [16] was inactive. The outcome in assay [17] and in assay [19] was inactive.

With `FC(F)(I)C(F)(F)C(F)(F)C(F)(F)I`, the AC50 was 51.1 µM (active) and 47.7 µM (active) and 58.5 µM (active) in assay [1]; 46.3 µM (active) and 52.7 µM (active) and 54 µM (active) in [2]; 45.3 µM (active) and 46.7 µM (active) and 47.2 µM (active) in assay [3]; 50.1 µM (active) and 46 µM (active) and 54.4 µM (active) in [4]; 56.1 µM (active) and 47.6 µM (active) and 46.9 µM (active) in [5]; 50.3 µM (active) and 57.2 µM (active) and 46.4 µM (active) in [6]. The AC50 in assay [7] was 45.1 µM (active) and 50.2 µM (active) and 44.9 µM (active); in assay [8], 45.5 µM (active) and 46.4 µM (active) and 46.6 µM (active); in assay [9], 52.2 µM (active) and 58.4 µM (active) and 56.6 µM (active); in assay [10] it was 52.6 µM (active) and 51.1 µM (active) and 58.7 µM (active); in assay [11], 53.2 µM (active) and 47.2 µM (active) and 47.7 µM (active); in [12], 54.2 µM (active) and 46.7 µM (active) and 53.1 µM (active). In addition, the AC50 in assay [13] is 50.9 µM (active) and 46.8 µM (active) and 48.7 µM (active); in assay [15] it was 49.5 µM (active) and 45.8 µM (active) and 54 µM (active). In addition, the outcome was “inactive” with CD40, CD40 (gene 958); “inactive” in [16]; “inactive” in assay [17]; “inactive” in [18]; “inactive” in [19].
